# In the supplement of paper PMC11001985:
# A number with no mark means an inactive call.
# Compound: C#CCNC(=O)CCSSCCC(=O)NCCc1ccc(C=O)c(C=O)c1
# Assay: lysine labeling ratio R10:1 (500 µM / 50 µM probe), SILAC-ABPP in living cells; higher = lower intrinsic lysine reactivity toward the probe, active = 2 or less
# Settings: HeLa; probe concentrations 500 vs 50 µM
# Outline: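 Living SILAC light and heavy HeLa cells in PBS at room temperature were treated with an alkyne-tagged, disulfide-linked lysine probe at 50 µM or 500 µM, with forward and reverse label swaps. The mixed lysates were clicked to biotin-azide, digested with trypsin, captured on neutravidin, released with DTT, alkylated and run by LC-MS/MS on a TIMS-TOF Pro. R for each lysine is the filtered median high-probe/low-probe MS1 peptide ratio, taken again as the median over forward and reverse replicates. Any value above 20 is set to 20.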
# UniProt P50454, sequence (P50454 whole entry): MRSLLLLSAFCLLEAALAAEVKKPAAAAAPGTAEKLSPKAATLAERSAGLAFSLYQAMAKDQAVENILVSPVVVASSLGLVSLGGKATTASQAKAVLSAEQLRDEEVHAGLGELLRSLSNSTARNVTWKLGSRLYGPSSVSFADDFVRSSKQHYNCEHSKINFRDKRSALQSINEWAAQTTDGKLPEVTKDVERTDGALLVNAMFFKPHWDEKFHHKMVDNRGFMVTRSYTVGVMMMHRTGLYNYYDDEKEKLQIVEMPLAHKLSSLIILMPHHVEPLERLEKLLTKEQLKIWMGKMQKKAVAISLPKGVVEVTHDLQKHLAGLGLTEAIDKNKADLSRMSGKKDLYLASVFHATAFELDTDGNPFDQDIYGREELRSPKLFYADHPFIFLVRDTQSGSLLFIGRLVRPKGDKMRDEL
# UniProt P26038, sequence (P26038 whole entry): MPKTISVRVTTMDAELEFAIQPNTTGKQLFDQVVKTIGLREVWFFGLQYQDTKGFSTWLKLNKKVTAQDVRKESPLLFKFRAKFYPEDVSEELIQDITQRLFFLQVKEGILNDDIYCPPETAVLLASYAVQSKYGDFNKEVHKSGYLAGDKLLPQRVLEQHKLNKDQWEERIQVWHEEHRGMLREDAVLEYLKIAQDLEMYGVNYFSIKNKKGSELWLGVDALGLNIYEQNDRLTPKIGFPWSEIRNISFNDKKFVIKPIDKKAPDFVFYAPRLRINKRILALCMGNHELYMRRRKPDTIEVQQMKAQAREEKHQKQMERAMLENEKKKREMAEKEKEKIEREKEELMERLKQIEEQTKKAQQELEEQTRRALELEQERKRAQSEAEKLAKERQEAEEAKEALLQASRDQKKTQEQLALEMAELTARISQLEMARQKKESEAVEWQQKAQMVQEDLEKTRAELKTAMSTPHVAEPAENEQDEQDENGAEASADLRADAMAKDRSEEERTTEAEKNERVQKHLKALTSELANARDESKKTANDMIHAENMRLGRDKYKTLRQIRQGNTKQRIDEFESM
# UniProt P08069, sequence (P08069 whole entry, looked up): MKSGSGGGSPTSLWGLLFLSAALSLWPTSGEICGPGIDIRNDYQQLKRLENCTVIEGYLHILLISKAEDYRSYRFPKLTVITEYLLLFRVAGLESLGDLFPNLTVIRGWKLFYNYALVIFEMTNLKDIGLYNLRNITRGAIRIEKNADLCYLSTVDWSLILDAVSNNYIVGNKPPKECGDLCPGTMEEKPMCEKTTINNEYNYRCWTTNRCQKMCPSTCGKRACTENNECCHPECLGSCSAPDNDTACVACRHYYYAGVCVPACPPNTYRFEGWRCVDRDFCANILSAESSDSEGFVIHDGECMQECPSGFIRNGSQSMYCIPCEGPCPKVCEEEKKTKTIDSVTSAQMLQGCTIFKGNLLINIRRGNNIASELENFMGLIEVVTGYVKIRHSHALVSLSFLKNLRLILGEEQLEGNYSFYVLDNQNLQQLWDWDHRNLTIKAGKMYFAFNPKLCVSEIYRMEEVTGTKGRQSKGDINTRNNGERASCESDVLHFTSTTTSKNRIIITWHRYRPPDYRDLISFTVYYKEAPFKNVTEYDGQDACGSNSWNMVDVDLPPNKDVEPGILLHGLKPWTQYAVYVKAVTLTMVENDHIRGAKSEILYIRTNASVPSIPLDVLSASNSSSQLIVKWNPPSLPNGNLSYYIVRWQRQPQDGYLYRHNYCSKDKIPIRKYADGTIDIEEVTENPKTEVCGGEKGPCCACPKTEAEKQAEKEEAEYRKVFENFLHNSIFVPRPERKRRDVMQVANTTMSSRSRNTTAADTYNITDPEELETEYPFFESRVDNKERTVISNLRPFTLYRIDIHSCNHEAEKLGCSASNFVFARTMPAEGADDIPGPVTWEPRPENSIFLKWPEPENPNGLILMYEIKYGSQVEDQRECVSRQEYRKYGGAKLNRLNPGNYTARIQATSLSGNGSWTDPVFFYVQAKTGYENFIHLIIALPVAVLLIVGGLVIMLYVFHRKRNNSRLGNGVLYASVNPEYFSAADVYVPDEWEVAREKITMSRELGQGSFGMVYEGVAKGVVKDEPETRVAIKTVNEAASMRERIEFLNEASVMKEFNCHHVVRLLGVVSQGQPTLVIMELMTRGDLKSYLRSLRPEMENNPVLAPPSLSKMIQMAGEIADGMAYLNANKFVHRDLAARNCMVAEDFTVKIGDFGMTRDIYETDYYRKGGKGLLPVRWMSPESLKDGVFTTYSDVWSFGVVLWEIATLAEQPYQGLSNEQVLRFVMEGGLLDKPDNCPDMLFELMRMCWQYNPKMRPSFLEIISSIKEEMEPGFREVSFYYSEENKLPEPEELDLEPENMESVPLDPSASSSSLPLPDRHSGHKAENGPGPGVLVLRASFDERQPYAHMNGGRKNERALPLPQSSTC
# UniProt P49720, sequence (P49720 whole entry): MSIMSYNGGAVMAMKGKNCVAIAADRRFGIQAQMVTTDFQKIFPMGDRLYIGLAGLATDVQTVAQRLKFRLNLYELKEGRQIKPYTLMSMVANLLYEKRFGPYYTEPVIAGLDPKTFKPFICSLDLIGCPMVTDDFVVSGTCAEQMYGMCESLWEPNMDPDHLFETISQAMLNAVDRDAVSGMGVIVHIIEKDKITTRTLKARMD
# UniProt O43657, sequence (O43657 whole entry): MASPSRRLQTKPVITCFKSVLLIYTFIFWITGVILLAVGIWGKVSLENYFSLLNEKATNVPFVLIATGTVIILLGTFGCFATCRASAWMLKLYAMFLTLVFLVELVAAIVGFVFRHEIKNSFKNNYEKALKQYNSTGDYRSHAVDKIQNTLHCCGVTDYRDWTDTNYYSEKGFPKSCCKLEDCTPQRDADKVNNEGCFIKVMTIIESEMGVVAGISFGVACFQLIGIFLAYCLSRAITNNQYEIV
row,Target,lysine labeling ratio R10:1
1,UniProt P49720 (lysine site: K77),2.88
2,SERPINH1 (lysine site: K190) (UniProt P50454),2.12
3,H2AFX (lysine site: K37) (UniProt P16104),2.89
4,TSPAN6 (lysine site: K179) (UniProt O43657),1.94 (active)
5,IGF1R (lysine site: K892) (UniProt P08069),3.9
6,MSN (lysine site: K313) (UniProt P26038),5.6
